# Sfp inh: Sfp phosphopantetheinyl transferase inhibition; Q9F4F7; Biochemical Sfp PPTase activity, qHTS; Potency, µM, without a hit: largest response in the series, negative = inhibition, actives largely listed as inhibitors; 310,000 compounds, 3.5% hits;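 further: the enzyme is Sfp with the accession as filed and its product quenches rhodamine fluorescence; 0% = enzyme reaction without inhibitor and -100% = no enzyme wells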
#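 Fluorescence-quenching assay with 15 nM Sfp, 5 uM rhodamine-CoA and 12.5 uM BHQ-2-labelled ybbR peptide in pH 7.6 Hepes/MgCl2 buffer. Enzyme was pre-incubated with compound for 15 min at room temperature. Rate was taken from the 30-min fluorescence change (525/598 nm).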
# JMJD2A Tudor inh: JMJD2A Tudor domain (human) inhibition; Potency, µM (doses to about 114 µM), without a hit: at the highest dose activity change, negative = inhibition, hits mostly inhibitors; AID 504339; O75164; AlphaScreen JMJD2A-Tudor / H3K4me3 peptide binding; 390,000 compounds, 4.4% hits; further: on the % scale 0 is the no-effect control and ±100 the full control effect; nearly all actives have a fitted effect of over 50% in size
# HP1b binding inh: HP1-beta chromodomain-methylated histone interaction inhibition; P83916; AlphaScreen HP1-beta / biotin-H3K9me3 peptide binding; Potency, µM (highest dose often 114 µM), inactives show at the top dose activity change, negative = inhibition, usual class: inhibitors; 390,000 compounds, 0.56% hits; AID 540317; further: nearly all actives have a fitted effect of over 70% in size
#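 Compound inhibition of the preformed complex between 50 nM HP1-beta and 50 nM biotinylated H3K9me3 peptide was read by AlphaScreen. Buffer was PBS pH 7.4 with 0.01% Tween-20. Incubations ran 30 min at room temperature, with 10 ug/mL donor/acceptor beads.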
# BAZ2B block: inhibitors of human BAZ2B bromodomain; 360,000 compounds, 4.4% hits; Q9UIF8; AID 504333; AlphaScreen BAZ2B-H3K14Ac peptide displacement; Potency, µM (top dose mostly 114 µM), for inactives: top-dose activity change, negative = inhibition, actives largely listed as inhibitors; further: on the % scale 0 is the no-effect control and ±100 the full control effect; nearly all actives have a fitted effect of over 60% in size
#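 AlphaScreen displacement: compounds (up to 110uM) incubated 30 min at room temperature with a preformed 50 nM BAZ2B/50 nM biotinylated H3K14Ac peptide complex in PBS pH 7.4 with Tween-20. Donor and acceptor beads at 10 ug/mL final added, 20 min light-protected before reading.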
# G9a block: inhibitors of human histone lysine methyltransferase G9a. Q96KQ7. G9a H3K9 monomethylation, AlphaScreen, 2 h. Potency, µM (doses to about 102 µM), for the others: at the highest dose activity, negative = inhibition, actives largely listed as inhibitors. 350,000 compounds, 8.8% hits. AID 504332; further: on the % scale 0 is the no-effect control and ±100 the full control effect; nearly all actives have a fitted effect of over 75% in size
#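 Compounds were preincubated with 20 nM G9a for 15 min, after which biotinylated H3K9 peptide (500 nM) and SAM (20 uM) started a 2 h room-temperature reaction. Monomethylated product was quantified by antibody-based AlphaScreen chemiluminescence.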
# Starred values were filed as active, the others as inactive; ? = inconclusive; . = no result shown; [ ] = remark or other dose. In the library only some 12% were active in any assay of this set; here they are far more common. The call rests on the fitted dose curve; in most records, active means well fitted curve in the direction sought with a large enough effect; inconclusive means small, poorly fitted or top-dose-only effect, or another doubt; inactive means no such curve, though single readings can be large; an effect the other way counts as inactive or inconclusive. Potency means the concentration at half of the fitted maximal effect.
SMILES,Sfp inh,JMJD2A Tudor inh,HP1b binding inh,BAZ2B block,G9a block
NC(N)=N/N=C/c1ccc(Br)cc1,5%,-15%,20%,-13%,-30%
COc1ccc(OCCC(=O)NCCN2CCOCC2)cc1,13%,-18%,24%,-13%,56µM*
COc1cc(NC(=O)COC(=O)CCc2nc3ccccc3c(=O)[nH]2)cc(OC)c1,.,-8%,35%,.,.
CCCc1cc(C(N)=O)c(NC(=O)c2ccoc2C)s1,13µM*,?,?,-36%,?
COc1ccc(N2CCN(Cc3nc4c(c(=O)[nH]c(=O)n4C)n3Cc3ccccc3C)CC2)cc1,.,-4%,19%,-23%,28µM*
COC1(C(F)(F)F)NC(=O)N(c2ccc(F)cc2)C1=O (stereo not given),.,-15%,12%,-21%,4%[59 µM]
CC(/C=N/n1c(-c2cc(C)[nH]n2)n[nH]c1=S)=C\c1ccccc1,?,?,7%,-37%,?
[O-]/[N+](=C\c1cccc(Br)c1)c1ccccc1,12%,-15%,14%,27%,40µM*
COC(=O)C/C=C\[C@@H](C)[C@@H](/C=N\O[C@@H](C)c1cn([C@H]2COC[C@H]2O)nn1)OC,15%,.,.,.,.
COc1cccc(C2c3c(ncn(-c4ccccc4)c3=N)Oc3ccc4ccccc4c32)c1 (stereo not given),.,56µM*,.,.,.
COCc1cc(C)nc2sc(C(=O)N3CCN(c4ccccc4)CC3)c(N)c12,-10%,-8%,62%,-5%,?
Cc1cccc(N/N=C2/COC(C)(C)CC2=O)c1,-3%,-27%,9%,?,79µM*
COc1ccc(CC(=O)NCCCCc2ccccc2)cc1OC,.,-4%,16%,.,.
O=C(NCCCN1CCN(c2ccccc2)CC1)c1sc2ncccc2c1-n1cccc1,.,?,-16%[57 µM],?,-30%[59 µM]
CCCn1c2ccccc2c2cnn(CC(=O)N3CCCC(C)C3)c(=O)c21 (stereo not given),.,-13%,30%,-1%,-6%[59 µM]
CCCC(=O)Nc1nc2c(s1)CC(C(C)(C)C)CC2 (stereo not given),.,-5%,35%,4%,-12%[59 µM]
CCOc1cc(N2CCOCC2)c(OCC)cc1NC(=O)Cn1cnnn1,.,-21%,22%,.,.
CCS(=O)(=O)c1nc(S(=O)(=O)c2ccc(C)cc2)c(NCC(C)C)s1,.,-7%,54%,2%,-29%[59 µM]
CCc1ccc(-n2nc(C)c3c(C(=O)Nc4cccc(C(F)(F)F)c4)cc(C)nc32)cc1,.,30%,99%,32%[57.1 µM],32%[59 µM]
COc1ccc(-c2c3c(=O)n(C)c(=O)n(C)c3c3c(-c4ccccc4)nc4ccccc4n23)cc1,.,0%,44%,4%[57.1 µM],-1%[59 µM]
COc1ccc(CCNC(=O)Cn2c(=O)c3cccn3c3ccccc32)cc1OC,.,-13%,26%,-21%,-7%[59 µM]
CCNC(=O)CN(c1ccccc1OC)S(=O)(=O)c1cccs1,0%,-14%,8%,4%,4%[59 µM]
CCOc1cc(-c2ccc(OC(=O)c3ccc(C)cc3)c(OC)c2)cc(=O)c2c(C)oc(C)c12,.,?,5%,40µM*,?
O=C(Nn1c(=O)[nH]c2ccsc2c1=O)c1ccccc1,1%,-17%,15%,-1%,12%[59 µM]
CC(=O)N(C)Cc1ccc(C(=O)CCl)cc1,79µM*,7%,?,-9%,?
SMILES,Sfp inh,JMJD2A Tudor inh,HP1b binding inh,BAZ2B block,G9a block
COc1ccc(-c2csc(Nc3ccccn3)n2)cc1OC,-28%,?,-25%,45µM*,50µM*
CC(C)c1ccc(N=Cc2c(O)c3ccccc3oc2=O)cc1,45µM*,43%,83%,34%,4%
CCn1c(-c2ccc(-c3ccccc3)cc2)c[nH]c1=S,9%,-36%,21%,-29%,?
CCOc1ccccc1NC(=O)COC(=O)CN(C)S(=O)(=O)c1ccc(C)cc1,8%,89µM*,7%,-21%,-4%[59 µM]
Cc1ccccc1-n1c(N)cc(=O)[nH]c1=S,7%,-12%,2%,-1%,-15%[59 µM]
O=c1[nH]cc(N2CCCCCC2)c(=O)[nH]1,-4%,-1%,50%,1%,50µM*
Cc1ccc(S(=O)(=O)N2CCN(Cc3ccco3)CC2)cc1C,7%,-2%,25%,-16%,.
NS(=O)(=O)c1ccc(NC(=O)CSc2ncnc3ccccc23)cc1,9%,-13%,38%,79µM*,-32%
CCCCN1C(=O)C2ON(c3ccccc3C)C(c3ccco3)C2C1=O (stereo not given),11%,-11%,18%,-8%,-31%[12.7 µM]
CCOc1ccc(CN2CCN(C(=O)c3cccc4ccccc34)CC2)cc1,-24%,25µM*,?,45µM*,14µM*
CC(=O)c1cccc(NC(=O)Nc2cc3sccc3n2C)c1,40µM*,.,.,?,?
CN(C)S(=O)(=O)c1cc(NC(=O)CN2CCN(c3ccc(O)cc3)CC2)ccc1Cl,-99%,-14%,5%,?,4µM*
O=C(Cn1nc(-c2ccccc2)nc(Cc2ccccc2)c1=O)Nc1ccccc1,.,-15%,9%,-5%,7%[59 µM]
Cn1cccc1/C=C1\CC(C(C)(C)C)C/C(=C\c2cccn2C)C1=O (stereo not given),-27%,40µM*,?,28µM*,?
CCCN1C(C(=O)c2ccccc2)=C(OC(=O)c2ccc(C)cc2)c2ccccc2S1(=O)=O,.,-21%,-3%,-29%,-45%[59 µM]
CCOC(=O)c1cc(CC)sc1N1C(=O)CC(Sc2ccccc2C(=O)O)C1=O (stereo not given),3.5µM*,-26%,24%,63µM*,1.8µM*
N#C/C(=C/c1ccc(Br)o1)C(N)=O,7%,9%,39%,-4%,1%[59 µM]
CC(C)NC1(C#N)CCN(Cc2ccccc2)CC1,.,-5%,27%,.,.
O=C1CCCC2=C1C(c1ccccc1Cl)N=C(Nc1nc3ccccc3o1)N2 (stereo not given),.,-22%,.,.,.
CN(C)c1ccc(NC(=O)Cn2nnc3sc4c(c3c2=O)CCC(C(C)(C)C)C4)cc1 (stereo not given),.,?,-10%,?,4.5µM*
Cn1c2cc(S(C)(=O)=O)sc2c2cnn(Cc3ccccc3F)c(=O)c21,.,-1%,.,.,.
O=[N+]([O-])c1cc(/C=N/N/C(=N/c2ccccn2)c2ccccn2)ccc1O,12%,79µM*,-7%,32µM*,50µM*
COC1=C(C(=O)c2ccccc2)C(=O)C2(CC=C(C)C)C[C@H](C(=O)OCC(F)(F)F)C(C)(C)[C@@]1(CC=C(C)C)C2=O (tested in a mixture with another compound),1%,.,.,.,.
c1ccc(-c2ccccc2OCCOCCN2CCNCC2)cc1,20µM*,-2%,-7%,22µM*,.

# Screening results: PubChem BioAssay, National Center for Advancing Translational Sciences (NCATS)
